Bioassay records from PubChem BioAssay.
Pf growth 96h – Primary qHTS for delayed death inhibitors of the malarial parasite plastid, 96 hour incubation | P. falciparum luciferase reporter growth, 96 h | Potency, µM (titrated, usually from 28.7 µM), most hits filed as inhibitors | 320,000 tested, 6.9% active | AID 504834, 2011; active = well fitted inhibition curve with a large enough effect; inconclusive = small, poorly fitted or top-dose-only effect, or another doubt; inactive = no such curve, though single readings can be large or run the other way
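96 h incubation, 37 C, 5% CO2, of luciferase-reporter P. falciparum-infected RBCs (2% hematocrit, 0.05% parasitemia final) with test compounds; endpoint luminescence.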
Shiga inhibitor – A qHTS for Small Molecule Inhibitors of Shiga Toxin | Vero cells, Shiga toxin protein synthesis inhibition reporter | inhibition, % at 38.7 µM | 290,000 tested, 9.2% active; in the data active = inhibition mostly above about 28%, no sharp cut-off; inactive = mostly below about 43%
NS1 inh – qHTS Assay for Inhibitors of Influenza NS1 Protein Function. 270,000 tested, 0.4% active. Potency, µM (titrated, usually from 46.1 µM); also: actives are rising curves; nearly all actives have a fitted effect of over 50% in size
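Growth recovery, yeast-based: influenza A NS1 expressed in S. cerevisiae causes slow growth, and suppressors are detected by OD600. The parent strain without NS1 is used as positive control.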
Cycloheximide cs – Cycloheximide Counterscreen for Small Molecule Inhibitors of Shiga Toxin; cell reporter, cycloheximide protein synthesis inhibition counterscreen; max response, %; 300,000 tested, 12% active; AID 2314, 2010; in the data active = max response mostly above about 13%, no sharp cut-off; inactive = mostly below about 14%; also: read at 38.3 µM for the half of the compounds with a filed dose
Pf growth 48h – Primary qHTS for delayed death inhibitors of the malarial parasite plastid, 48 hour incubation; P. falciparum luciferase growth in erythrocytes, 48 h; Potency, µM (titrated, usually from 28.7 µM), most hits filed as inhibitors; 310,000 tested, 5.9% active; AID 504832, 2011; active = well fitted inhibition curve with a large enough effect; inconclusive = small, poorly fitted or top-dose-only effect, or another doubt; inactive = no such curve, though single readings can be large or run the other way
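Parasite viability was followed by luminescence of a genomically integrated firefly luciferase. Cultures held 0.1% parasitemia at 2% hematocrit (final), incubated under 5% CO2 at 37 C.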
SARS PLpro yeast – qHTS of Yeast-based Assay for SARS-CoV PLP. S. cerevisiae expressing SARS-CoV PLpro, growth rescue. Potency, µM (top dose mostly 32.9 µM), actives largely listed as activators. 330,000 tested, 0.19% active. AID 485353, 2010; also: nearly all actives have a fitted effect of over 55% in size
Numbers stand for hits; - = inactive; ? = inconclusive; . = not tested or not shown. Most compounds without a hit are left out; they make up all but 21% or so of the library. Unless noted, calls follow the shape of the full dose curve.

SMILES	Pf growth 96h	Shiga inhibitor	NS1 inh	Cycloheximide cs	Pf growth 48h	SARS PLpro yeast
Cc1ccc(CN(C)C(=O)COC(=O)CSc2cc(C)c3ccccc3n2)cc1	-	.	.	.	-	-
Cc1cc(-c2ccccc2)nc2[nH]n(-c3ccccc3)c(=O)c12	.	-	-	-	-	-
COc1ccc(C2=NOC(Cn3nc(-c4ccccc4)cc3C(=O)O)C2)cc1 (stereo not drawn)	-	.	.	.	-	-
CCn1c(/C=C/c2cc[n+](C)cc2)nc2ccccc21	?	-	-	-	?	-
N=c1c2c(-c3ccccc3)c(-c3ccccc3)n(Cc3ccccc3)c2ncn1CCCn1ccnc1	1.3µM	-	-	-	0.93µM	-
Cc1ccc(NC(=O)COC(=O)[C@@H]2CCCN2C(=O)c2cccs2)cc1S(=O)(=O)N(C)C	-	-	-	-	-	-
COc1cccc(CNC(=O)c2ccccc2NC(=O)C2=C(C)OCCS2)c1OC	?	-	-	-	?	-
CS(=O)(=O)Nc1ccc(C2=NN(C(=O)CCCC(=O)O)C(c3cccs3)C2)cc1 (stereo not drawn)	1.85µM	-	-	-	-	-
O=C(Nc1ccc(CSc2ccccc2)cc1)c1ccco1	-	95.8	-	45.7	-	-
COc1ccc(C(=O)n2c(-c3ccco3)nc3ccccc32)cc1	2.1µM	-	-	31	-	-
CCC(=O)N1CCN(c2ccc(Cl)cc2NC(=O)c2ccc([N+](=O)[O-])o2)CC1	10µM	-	-	-	?	-
Cc1nn(-c2ccccc2)c(Cl)c1C1C(C#N)=C(N)Oc2n[nH]c(C)c21 (stereo not drawn)	-	-	-	-	-	-
O=c1oc2c(O)cccc2cc1-c1nc2ccccc2[nH]1	-	68.7	-	47.3	-	-
CS(=O)(=O)c1ccc(Cl)c(NC(=O)c2cc(S(=O)(=O)N3CCOCC3)ccc2N2CCCC2)c1	13.1µM	.	.	.	?	-
CC(Sc1nnnn1-c1ccc(Cl)cc1)C(=O)NCC(=O)Nc1ccc(F)c(F)c1F (stereo not drawn)	-	-	-	-	-	-
Cc1nnc(NC(=O)C2CSC3(C)CCC(=O)N23)s1 (stereo not drawn)	?	.	.	.	-	-
CS(=O)(=O)Nc1ccc(C(=O)Nc2ccc3c(c2)OCO3)cc1	-	53	.	26	-	-
CCCCn1c(NC(=O)c2ccccc2)nc2ccccc21	4.65µM	-	-	-	?	-
C=CCSc1nc2ccccc2n1C(=O)/C=C/c1cc(OC)c(OC)c(OC)c1	-	111	-	49	?	-
CN(C)CCn1nnnc1SCC1=C(C(=O)O)N2C(=O)[C@@H](NC(=O)Cc3csc(N)n3)[C@@H]2SC1	6.4µM	.	.	.	?	.
O=C(CC(SCCO)c1ccc2c(c1)OCO2)c1cccs1 (stereo not drawn)	?	-	-	28.8	-	-
COc1ccc(C(C(=O)NC(C)(C)C)N(CC2CCCO2)C(=O)CCC(=O)Nc2cc(C)on2)cc1 (stereo not drawn)	-	-	-	-	.	?
C[C@H](NC(=O)c1nc[nH]c1C(=O)NCC(=O)OCc1ccccc1)c1ccccc1	-	-	-	-	-	-
COc1ccc(CN=C(Nc2ccccc2)SC2CC(=O)NC2=O)cc1 (stereo not drawn)	-	143	-	44	?	-
CCCCn1c(NCCN(C)C)nc2c1c(=O)[nH]c(=O)n2C	4.65µM	-	-	-	-	-
SMILES	Pf growth 96h	Shiga inhibitor	NS1 inh	Cycloheximide cs	Pf growth 48h	SARS PLpro yeast
COc1ccc(NC(=O)CSc2nc(N)c3cc4c(nc3n2)CCCC4)c(OC)c1	?	-	-	-	-	-
CCOC(=O)c1cc(C#N)c(Oc2cccc(C(F)(F)F)c2)nc1-c1ccccc1	?	-	-	-	13.1µM	-
COc1ccc(O)c(C(=O)CC(=O)c2ccccc2)c1	-	-	-	43	-	-
CCOc1cc(/C=C2\C(=O)N(Cc3ccco3)C(C)=C2C(=O)OC)ccc1O	-	-	-	-	-	-
CN(C)CCCN(C(=O)c1ccc(S(=O)(=O)N2CCCCC2)cc1)c1nc2cc3c(cc2s1)OCO3	-	-	-	-	11.7µM	-
COc1ccc(-c2csc(/C(C#N)=C(\O)CSc3nccn3C)n2)cc1OC	?	-	-	-	?	-
O=C(Nc1nnc(Cc2ccccc2)s1)c1ccccc1	?	39	-	17	-	-
COc1ccc(/C=N\NC(=O)C2=NNC(=O)C2C)cc1 (stereo not drawn)	-	42	-	25	-	-
O=C(NNc1ccc(C(F)(F)F)cc1[N+](=O)[O-])c1ccc(NS(=O)(=O)c2ccc(F)cc2)cc1	8.3µM	-	-	-	?	-
O=C(COC(=O)C12CC3CC(CC(C3)C1)C2)Nc1ccccc1F	-	-	-	19	-	-
Cc1ccc(-n2c(SCC(=O)N3CCOCC3)nnc2-c2cccnc2)cc1C	?	-	-	-	-	-
O=C(Nc1c(C(=O)O)oc2ccc(Br)cc12)c1ccccc1	?	-	-	-	.	-
O=C(Nc1cccc(Cl)c1)N1N=CCC1c1ccccc1 (stereo not drawn)	-	-	-	-	-	-
CC1CCCN(Cc2c(O)ccc3c4c(c(=O)oc23)CCCC4)C1 (stereo not drawn)	1.47µM	-	-	-	1.31µM	-
Cc1ccc(C)c(OCC(=O)Nc2ccncc2)c1	-	.	-	-	-	-
COc1ccc(CNC(=O)C/C(C)=N/NC(=O)COc2ccccc2)cc1	-	-	-	-	-	-
NS(=O)(=O)c1cccc(NC(=O)COC(=O)CNC(=O)c2ccc(-c3ccccc3)cc2)c1	-	.	.	.	-	-
COc1ccc2nc(-c3ccccc3)[nH]c2c1	12µM	73	-	57	-	-
Clc1cccc(-c2nc(-c3ccccn3)no2)c1	7.38µM	-	-	-	-	-
O=C(NCC1CCCO1)c1sc2cc(Cl)ccc2c1Cl (stereo not drawn)	?	76.1	-	54.0	-	-
COc1ccc(/C=N/NC(=O)/C(=C/c2ccccc2)CCO)cc1	-	-	-	11.7	?	-
Cc1onc(-c2ccc(Cl)cc2)c1-c1ccnn1S(=O)(=O)c1cccc(C(F)(F)F)c1	3.29µM	-	-	-	1.65µM	-
Cc1cc(C)n(C(=O)CNC(=O)c2ccc3c(c2)OCCO3)n1	1.9µM	-	-	-	-	-
CCN1CCN(Cc2ccc(NC(=O)c3cc(NC(=O)c4cc5cccc(OC)c5o4)cc(OC)c3)cc2C(F)(F)F)CC1	0.294µM	-	-	-	0.828µM	-
CC1CCc2sc(C(=O)N3CCC(C(N)=O)CC3)cc2C1 (stereo not drawn)	-	.	.	.	-	-
CCN(Cc1ccccc1)C(=O)COc1ccccc1	8.3µM	.	-	-	-	-
CCOC(=O)N1CCN(C2=C(NS(=O)(=O)c3ccccc3)C(=O)c3ccccc3C2=O)CC1	9.3µM	-	-	-	13µM	-
Cc1ccc(S(=O)(=O)N2CCN(C(=O)[C@H](Cc3ccccc3)NC(=O)c3ccco3)CC2)cc1C	?	.	.	.	?	-
Nc1cccc(-c2nc3ccccc3[nH]2)c1	-	70.8	-	22.1	-	-
